Results published in PubChem BioAssay (NCATS).
A number with no mark means an inactive call. Results filed as inconclusive are left out. A call without a number means that no potency is given here. Activity calls are given as the source filed them. Unless noted, calls come from the whole dose curve; as a rule, active = well fitted curve in either direction with a large enough effect (not every such curve was filed as active); inconclusive = small, poorly fitted or top-dose-only effect, or another doubt; inactive = flat fitted curve, though single readings scatter.

What was measured:
[1] = AP1 Signaling Pathway (AID 357); details: ME-180 AP-1-bla reporter, EGF-induced, beta-lactamase ratio, 5 h; at 7.69 µM (top of the series) unless noted;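 note: ME-180 reporter cells stimulated with EGF at its EC50 level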
Summary of the method: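 Cells are seeded overnight, exposed to compound titrations and an EC50 level of EGF for 5 hours at 37 °C, then loaded with CCF4 dye for 2.5 hours. Beta-lactamase activity under the AP-1 element is read as a blue/green ratio.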

[2] = molecular target: Cytochrome P450 1A2 (Homo sapiens) (UniProt P05177); assay: p450-cyp1a2 (AID 410; calls by dose curve; note: potency is the fitted concentration of half-maximal effect)
Chain of Cytochrome P450 1A2 (Homo sapiens) (P05177 whole entry, looked up): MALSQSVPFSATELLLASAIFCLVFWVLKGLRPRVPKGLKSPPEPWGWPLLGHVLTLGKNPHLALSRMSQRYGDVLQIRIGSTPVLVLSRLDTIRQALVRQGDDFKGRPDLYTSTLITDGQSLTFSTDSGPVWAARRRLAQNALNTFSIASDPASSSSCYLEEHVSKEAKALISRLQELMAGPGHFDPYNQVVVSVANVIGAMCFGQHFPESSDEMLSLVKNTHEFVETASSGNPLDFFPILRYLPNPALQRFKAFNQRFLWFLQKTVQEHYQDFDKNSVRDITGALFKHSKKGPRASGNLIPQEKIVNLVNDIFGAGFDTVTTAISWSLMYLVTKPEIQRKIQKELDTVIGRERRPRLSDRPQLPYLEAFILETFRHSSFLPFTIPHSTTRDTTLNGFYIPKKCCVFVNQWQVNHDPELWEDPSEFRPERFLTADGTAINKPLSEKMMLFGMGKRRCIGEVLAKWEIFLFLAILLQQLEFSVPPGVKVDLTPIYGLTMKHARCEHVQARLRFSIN
Summary of the method: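 Inhibition was calculated relative to 57 uM furafylline (full inhibition). The reaction used human CYP1A2 at 20nM with Luciferin-ME at its Km, 100uM, driven by an NADPH-regenerating system for 60 min at room temperature.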

[3] = NFAT Signaling Pathway (AID 444); details: Jurkat NFAT-bla M1, carbachol, beta-lactamase ratio, 5 h; at 7.69 µM (top of the series) unless noted;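 note: carbachol stimulus at about its EC50 of 1 µM final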
Summary of the method: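 Jurkat cells carrying an NFAT-driven β-lactamase reporter and co-transfected muscarinic M1 receptor were treated with compound plus carbachol (1 uM final, an EC50 level) for 5 h at 37 °C. CCF4 loading followed for 1 h at RT; 460/530 nm ratio gave %activity.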

[4] = Stat Signaling Pathway (AID 446); details: ME-180 SIE beta-lactamase reporter, IL-6 stimulated, 5 h; at 7.69 µM (top of the series) unless noted;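 note: ME-180 cervical cancer cells given 40 pM IL-6 alongside compound; SIE-controlled beta-lactamase reporter measured as 460/530 nm FRET emission ratio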
Summary of the method: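 ME-180 cells carrying a SIE-driven beta-lactamase reporter are stimulated with 40 pM IL-6 for 5 h at 37C in the presence of compound. The 460/530 nm FRET substrate ratio is read after 2.5 h at RT. Data are normalised to 300 pM IL-6 and to 125 nM JAK inhibitor controls.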

[5] = molecular target: Glucocorticoid receptor (Homo sapiens) (UniProt P04150); assay: GR-GFP Redistribution (AID 450;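 active = compounds whose dose series gives a full or clear partial fitted curve of increased nuclear translocation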; note: potency is the fitted concentration of half-maximal effect); details: U2OS GR-GFP nuclear translocation, laser cytometry, 2 h
Chain of Glucocorticoid receptor (Homo sapiens) (P04150 whole entry, looked up, the tested form may be a part): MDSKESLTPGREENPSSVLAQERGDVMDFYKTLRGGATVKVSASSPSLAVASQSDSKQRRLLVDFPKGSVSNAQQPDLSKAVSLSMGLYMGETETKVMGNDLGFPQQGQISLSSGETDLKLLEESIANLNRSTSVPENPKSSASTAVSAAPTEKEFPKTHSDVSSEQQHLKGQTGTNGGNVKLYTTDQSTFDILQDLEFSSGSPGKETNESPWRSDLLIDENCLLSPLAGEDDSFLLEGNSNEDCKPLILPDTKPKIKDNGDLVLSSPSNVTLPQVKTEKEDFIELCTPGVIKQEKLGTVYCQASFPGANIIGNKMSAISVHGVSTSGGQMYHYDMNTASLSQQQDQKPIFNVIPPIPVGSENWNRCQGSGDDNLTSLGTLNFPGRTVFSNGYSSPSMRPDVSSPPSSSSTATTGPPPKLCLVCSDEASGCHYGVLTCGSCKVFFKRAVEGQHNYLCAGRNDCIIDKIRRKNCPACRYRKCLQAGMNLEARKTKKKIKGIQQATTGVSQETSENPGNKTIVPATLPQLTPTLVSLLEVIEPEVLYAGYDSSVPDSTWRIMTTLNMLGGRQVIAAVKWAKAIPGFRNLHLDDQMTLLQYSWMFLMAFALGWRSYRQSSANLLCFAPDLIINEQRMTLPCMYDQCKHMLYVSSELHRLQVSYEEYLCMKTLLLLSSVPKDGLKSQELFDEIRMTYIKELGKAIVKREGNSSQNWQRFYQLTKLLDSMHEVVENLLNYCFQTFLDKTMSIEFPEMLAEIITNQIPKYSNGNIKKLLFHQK

[6] = molecular target: Glucocorticoid receptor (Homo sapiens) (UniProt P04150); assay: GR-EFC Redistribution (AID 451; calls by dose curve; note: potency is the fitted concentration of half-maximal effect); details: CHO-K1 GR-EFC translocation, beta-gal luminescence, 2 h
Summary of the method: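 CHO-K1 cells stably expressing nuclear-localized β-gal enzyme acceptor and GR fused C-terminally to the enzyme donor fragment; ligand-driven nuclear translocation restores β-gal by complementation. Compounds titrated up to 46 uM final, 2 h at 37 °C; luminescence read.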

[7] = molecular target: Mitogen-activated protein kinase 10 (Mus musculus) (UniProt Q61831); assay: JNK3 AlphaScreen Assay (AID 530);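 note: kinase came from lysate of stimulated human HepG2 cells; signal reports phosphorylation of biotinylated GST-cJun 1-79 at Ser73 with 10 µM ATP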
Summary of the method: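 JNK3 came from HepG2 lysates pre-activated with IL-1beta and TNF-alpha and phosphorylated biotinylated GST-cJun (1-79) at 10 uM ATP, pH 7.6, room temperature. Compounds were titrated. AlphaScreen signal used anti-phospho-cJun (Ser73) antibody.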

[8] = molecular target: 3',5'-cyclic-AMP phosphodiesterase 4B (Homo sapiens) (UniProt Q07343); assay: qHTS Assay for Inhibitors of PDE-IV (AID 607; active = well fitted activation curve with a large enough effect in the main read-out, with a control signal flat, not every such curve was filed as active)
Chain of 3',5'-cyclic-AMP phosphodiesterase 4B (Homo sapiens) (Q07343 whole entry, looked up): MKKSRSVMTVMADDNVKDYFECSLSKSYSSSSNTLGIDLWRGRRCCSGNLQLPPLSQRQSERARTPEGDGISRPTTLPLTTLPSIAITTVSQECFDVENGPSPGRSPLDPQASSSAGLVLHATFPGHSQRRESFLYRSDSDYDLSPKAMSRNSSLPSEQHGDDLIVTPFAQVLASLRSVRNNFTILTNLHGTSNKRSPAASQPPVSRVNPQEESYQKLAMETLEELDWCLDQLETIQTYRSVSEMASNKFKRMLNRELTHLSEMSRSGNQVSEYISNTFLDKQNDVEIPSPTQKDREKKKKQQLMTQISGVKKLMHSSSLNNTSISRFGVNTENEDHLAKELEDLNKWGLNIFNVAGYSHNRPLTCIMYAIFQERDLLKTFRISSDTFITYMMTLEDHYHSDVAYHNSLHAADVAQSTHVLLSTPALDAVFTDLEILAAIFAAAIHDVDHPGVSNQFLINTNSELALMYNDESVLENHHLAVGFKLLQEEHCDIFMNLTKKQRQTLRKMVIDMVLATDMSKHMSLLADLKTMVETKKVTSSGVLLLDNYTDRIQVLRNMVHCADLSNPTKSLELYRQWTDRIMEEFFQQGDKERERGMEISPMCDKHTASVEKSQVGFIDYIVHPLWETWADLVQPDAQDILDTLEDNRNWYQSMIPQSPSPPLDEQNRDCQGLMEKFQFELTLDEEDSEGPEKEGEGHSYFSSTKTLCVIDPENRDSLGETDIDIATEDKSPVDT
Summary of the method: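 HEK293 ACTOne cells with CNG channel (1000/well), endogenous PDE4; membrane potential dye, compounds up to 22.9 uM final. Fluorescence Ex 535/Em 590; RO 20-1724 (100 uM final) as reference.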

[9] = qHTS Assay for Identification of Small Molecule Agonists for Thrombopoietin (TPO) Signaling Pathway (AID 917; active = well fitted curve in the direction sought with a large enough effect; an effect the other way counts as inactive or inconclusive)
Summary of the method: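 Luminescence from a Glycoprotein IIb promoter–driven luciferase reporter served as read-out in murine Ba/F3 cells carrying the human TPO receptor. Cells, deprived of IL-3 overnight, received compounds with 26 pM TPO and were incubated 24 hrs at 37 C.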

[10] = molecular target: Muscarinic acetylcholine receptor M1 (Rattus norvegicus) (UniProt P08482); assay: qHTS Assay for Antagonists of Acetylcholine Muscarinic M1 Receptor: Kinetic Measurement of Intracellular Calcium Response (AID 943; active = well fitted curve in the direction sought with a large enough effect; an effect the other way counts as inactive or inconclusive;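 note: Fluo-4 calcium signal as peak divided by basal fluorescence over 4 min; nearly all actives have a fitted effect of over 75% in size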)
Chain of Muscarinic acetylcholine receptor M1 (Rattus norvegicus) (P08482 whole entry, looked up): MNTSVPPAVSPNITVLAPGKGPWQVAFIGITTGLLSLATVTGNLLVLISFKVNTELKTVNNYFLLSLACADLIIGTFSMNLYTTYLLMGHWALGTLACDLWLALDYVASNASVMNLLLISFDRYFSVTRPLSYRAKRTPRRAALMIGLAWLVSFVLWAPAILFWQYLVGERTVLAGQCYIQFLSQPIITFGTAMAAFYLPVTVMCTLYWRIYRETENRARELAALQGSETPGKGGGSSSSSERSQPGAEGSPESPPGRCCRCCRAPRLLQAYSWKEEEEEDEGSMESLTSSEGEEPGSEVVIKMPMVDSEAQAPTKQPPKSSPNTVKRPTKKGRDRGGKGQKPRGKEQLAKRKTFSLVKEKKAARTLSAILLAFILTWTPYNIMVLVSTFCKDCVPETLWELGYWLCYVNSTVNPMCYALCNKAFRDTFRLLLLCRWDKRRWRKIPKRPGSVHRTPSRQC
Summary of the method: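 Intracellular calcium flux, recorded with Fluo-4 in a kinetic plate reader, served as signal; the response to carbachol at EC80 (100 nM final) was taken as maximal over minimal fluorescence after a 10 min compound pre-incubation in rat M1-CHO cells.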

[11] = molecular target: Muscarinic acetylcholine receptor M1 (Rattus norvegicus) (UniProt P08482); assay: qHTS Assay for Antagonists of Acetylcholine Muscarinic M1 Receptor: Measurement of IP-One Response (AID 944; active = well fitted curve in the direction sought with a large enough effect; an effect the other way counts as inactive or inconclusive; note: nearly all actives have a fitted effect of over 75% in size)
Summary of the method: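 Steps: plate transfected CHO-M1 cells overnight; add test compound, 10 min; add carbachol (200 nM, EC80) in stimulation buffer with LiCl; incubate 30 min; add labelled IP1 tracer and anti-IP1 antibody in lysis buffer; read HTRF after 10 min.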

[12] = molecular target: Pyruvate kinase (Leishmania mexicana) (UniProt Q27686); assay: qHTS Validation Assay for Inhibitors of Leishmania Mexicana Pyruvate Kinase (AID 945; active = well fitted curve in the direction sought with a large enough effect; an effect the other way counts as inactive or inconclusive)
Chain of Pyruvate kinase (Leishmania mexicana) (Q27686 2-499 E452W): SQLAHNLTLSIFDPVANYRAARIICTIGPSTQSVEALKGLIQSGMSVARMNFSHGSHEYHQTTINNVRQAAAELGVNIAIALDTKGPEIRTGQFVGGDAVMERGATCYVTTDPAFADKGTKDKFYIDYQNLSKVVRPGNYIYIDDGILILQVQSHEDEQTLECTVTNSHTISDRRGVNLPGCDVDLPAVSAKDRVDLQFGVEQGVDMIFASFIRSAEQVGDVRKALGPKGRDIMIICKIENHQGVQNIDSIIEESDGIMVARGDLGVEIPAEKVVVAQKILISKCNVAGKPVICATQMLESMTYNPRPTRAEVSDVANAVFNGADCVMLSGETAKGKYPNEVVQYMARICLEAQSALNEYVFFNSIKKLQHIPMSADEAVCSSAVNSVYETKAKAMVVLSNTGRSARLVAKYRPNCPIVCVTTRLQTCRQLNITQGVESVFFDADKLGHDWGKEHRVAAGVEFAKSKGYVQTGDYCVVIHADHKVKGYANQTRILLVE
Summary of the method: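 An endpoint luciferase assay: 0.2 nM LmPYK E451W turns over 0.5 mM PEP with 0.1 mM ADP for 1 h at room temperature, pH 7.2, before PKLight addition. Values are normalized to DMSO-only wells.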

[13] = molecular target: Pyruvate kinase PKM (Homo sapiens) (UniProt P14618); assay: qHTS Assay for Activators of Human Muscle Pyruvate Kinase (AID 954; active = well fitted curve in the direction sought with a large enough effect, not every such curve was filed as active)
Chain of Pyruvate kinase PKM (Homo sapiens) (P14618 whole entry, looked up): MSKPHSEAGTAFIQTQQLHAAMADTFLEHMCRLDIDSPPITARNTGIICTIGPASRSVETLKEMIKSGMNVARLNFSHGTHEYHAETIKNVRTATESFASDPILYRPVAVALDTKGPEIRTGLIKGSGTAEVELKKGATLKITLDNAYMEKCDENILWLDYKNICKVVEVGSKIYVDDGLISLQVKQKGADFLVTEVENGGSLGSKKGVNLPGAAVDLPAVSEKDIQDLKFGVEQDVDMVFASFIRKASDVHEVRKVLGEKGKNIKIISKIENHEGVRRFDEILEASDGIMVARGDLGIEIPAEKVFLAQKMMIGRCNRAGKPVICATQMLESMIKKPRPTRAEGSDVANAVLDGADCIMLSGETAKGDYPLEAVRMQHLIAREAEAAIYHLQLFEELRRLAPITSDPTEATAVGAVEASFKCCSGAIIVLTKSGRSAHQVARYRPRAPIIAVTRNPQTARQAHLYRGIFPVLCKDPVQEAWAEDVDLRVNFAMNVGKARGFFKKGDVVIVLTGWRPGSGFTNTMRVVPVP
Summary of the method: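 Purified human PKM2 (0.1 nM) with 0.5 mM PEP (Km) and 0.1 mM ADP in 50 mM imidazole pH 7.2, KCl, MgCl2, 1 h at room temperature; ATP formed read by coupled luciferase luminescence. Normalized to no-enzyme/110 uM thiadiazolimine inhibition; 0.3 nM enzyme column for activation.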

[14] = molecular target: Alpha-galactosidase A (Homo sapiens) (UniProt P06280); assay: Counterscreen for Glucocerebrosidase Inhibitors: qHTS Assay for Human alpha-Galactosidase at pH 4.5 (AID 992; active = well fitted curve in the direction sought with a large enough effect; an effect the other way counts as inactive or inconclusive)
Chain of Alpha-galactosidase A (Homo sapiens) (P06280 whole entry, looked up): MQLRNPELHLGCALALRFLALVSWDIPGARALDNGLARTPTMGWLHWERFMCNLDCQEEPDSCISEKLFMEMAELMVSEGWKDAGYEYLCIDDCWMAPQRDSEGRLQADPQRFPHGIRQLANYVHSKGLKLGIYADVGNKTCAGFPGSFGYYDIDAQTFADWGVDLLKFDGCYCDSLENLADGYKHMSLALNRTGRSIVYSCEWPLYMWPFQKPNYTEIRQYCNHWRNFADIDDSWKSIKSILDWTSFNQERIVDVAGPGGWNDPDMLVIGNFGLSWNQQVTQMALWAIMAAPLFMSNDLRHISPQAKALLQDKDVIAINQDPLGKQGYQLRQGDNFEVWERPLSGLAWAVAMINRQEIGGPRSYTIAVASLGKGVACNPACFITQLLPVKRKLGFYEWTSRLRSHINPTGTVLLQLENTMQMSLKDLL
Summary of the method: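 Human enzyme (2 nM) with 80 uM 4-methylumbelliferyl alpha-D-galactopyranoside in 50 mM citric acid, 0.005% Tween-20, pH 4.5, 20 min at room temperature. Compounds 0.7 nM–77 uM; fluorescence Ex 365/Em 440 after pH 10 stop; AC50 from Hill fits.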

[15] = molecular target: alpha-glucosidase (Oryza sativa, rice) (UniProt Q653V4); assay: Counterscreen for Glucocerebrosidase Inhibitors: qHTS Assay for Rice alpha-Glucosidase at pH 5.0 (AID 997; active = well fitted curve in the direction sought with a large enough effect; an effect the other way counts as inactive or inconclusive)
Summary of the method: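 Rice alpha-glucosidase (4 nM final) with 400 uM 4-methylumbelliferyl-alpha-D-glucopyranoside in citrate buffer pH 5.0, 20 min at room temperature, stopped at pH 10; fluorescence 365/440 nm, compounds 0.7 nM–77 uM, AC50 from Hill fits.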

[16] = molecular target: Cytochrome P450 2C9 (Homo sapiens) (UniProt P11712); assay: qHTS Assay for Inhibitors and Substrates of Cytochrome P450 2C9 (AID 883; active = well fitted curve in the direction sought with a large enough effect; an effect the other way counts as inactive or inconclusive; note: nearly all actives have a fitted effect of over 60% in size)
Chain of Cytochrome P450 2C9 (Homo sapiens) (P11712 whole entry, looked up): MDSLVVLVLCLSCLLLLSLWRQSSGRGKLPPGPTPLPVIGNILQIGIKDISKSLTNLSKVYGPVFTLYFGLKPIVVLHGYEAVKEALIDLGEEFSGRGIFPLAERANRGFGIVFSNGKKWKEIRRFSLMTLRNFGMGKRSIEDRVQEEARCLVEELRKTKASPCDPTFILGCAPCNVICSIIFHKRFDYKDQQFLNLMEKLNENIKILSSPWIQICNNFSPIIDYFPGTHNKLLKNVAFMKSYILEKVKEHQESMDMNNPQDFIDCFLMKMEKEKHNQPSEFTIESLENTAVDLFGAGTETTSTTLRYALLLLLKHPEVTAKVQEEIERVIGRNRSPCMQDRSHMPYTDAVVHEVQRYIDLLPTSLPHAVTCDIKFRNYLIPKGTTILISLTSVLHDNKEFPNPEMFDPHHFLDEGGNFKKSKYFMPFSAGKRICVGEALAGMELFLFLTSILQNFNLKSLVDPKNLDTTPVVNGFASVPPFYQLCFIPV
Summary of the method: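 A luminogenic readout tracked human CYP2C9 (10nM) converting deoxyluciferin (100uM, at KM) in 25mM KPO4 during 60 min at 37C with regenerated NADPH. Values normalized to 57uM sulphaphenazole as complete inhibition.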

[17] = molecular target: Cytochrome P450 2D6 (Homo sapiens) (UniProt P10635); assay: qHTS Assay for Inhibitors and Substrates of Cytochrome P450 2D6 (AID 891; active = well fitted curve in the direction sought with a large enough effect; an effect the other way counts as inactive or inconclusive;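 note: luciferin methyl ether substrate demethylated by CYP2D6 with NADPH regeneration; nearly all actives have a fitted effect of over 60% in size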)
Summary of the method: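 Human CYP2D6 (5 nM) with 30 uM Luciferin-ME EGE (at Km) in 100 mM KPO4, compound preincubated 10 min, then NADPH regeneration system for 60 min at room temperature. Luciferin read by luminescence; normalized to 1.43 uM quinidine.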

[18] = molecular target: Cytochrome P450 2C19 (Homo sapiens) (UniProt P33261); assay: qHTS Assay for Inhibitors and Substrates of Cytochrome P450 2C19 (AID 899; active = well fitted curve in the direction sought with a large enough effect; an effect the other way counts as inactive or inconclusive; note: nearly all actives have a fitted effect of over 60% in size; note: potency is the fitted concentration of half-maximal effect)
Chain of Cytochrome P450 2C19 (Homo sapiens) (P33261 whole entry, looked up): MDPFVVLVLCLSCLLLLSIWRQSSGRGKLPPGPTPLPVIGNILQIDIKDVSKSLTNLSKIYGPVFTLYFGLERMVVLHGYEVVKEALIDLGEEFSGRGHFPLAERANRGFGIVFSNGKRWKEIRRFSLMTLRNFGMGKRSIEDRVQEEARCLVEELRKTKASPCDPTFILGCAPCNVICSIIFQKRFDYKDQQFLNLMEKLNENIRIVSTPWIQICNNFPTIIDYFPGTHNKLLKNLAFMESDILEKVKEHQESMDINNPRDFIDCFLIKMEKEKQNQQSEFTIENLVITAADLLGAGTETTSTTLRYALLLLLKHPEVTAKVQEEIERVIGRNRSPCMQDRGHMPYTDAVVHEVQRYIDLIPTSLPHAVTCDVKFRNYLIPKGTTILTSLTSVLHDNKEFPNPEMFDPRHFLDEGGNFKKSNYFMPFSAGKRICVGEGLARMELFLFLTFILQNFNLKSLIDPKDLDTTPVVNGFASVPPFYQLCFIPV
Summary of the method: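 NADPH-dependent conversion of Luciferin-H EGE (10uM, at KM) by 5nM enzyme in 50mM KPO4, 60 min at 37C following 10 min compound preincubation. Stopped with luciferin detection buffer; luminescence read after 20 min.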

[19] = molecular target: Guanine nucleotide-binding protein G(i) subunit alpha-1 (Homo sapiens) (UniProt P63096); assay: qHTS Assay for Inhibitors of RGS12 GoLoco Motif Activity (Green Fluorophore) (AID 879; active = well fitted curve in the direction sought with a large enough effect; an effect the other way counts as inactive or inconclusive;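 note: negative values mean loss of peptide binding seen as reduced polarization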)
Summary of the method: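 Fluorescence polarization assay: 50 nM Gαi1 with 10 nM FITC-labeled RGS12 GoLoco peptide in 10 mM Tris pH 7.5, 150 mM NaCl, 0.1 mM GDP, 0.05% NP40, 10 min at room temperature with compound.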

[20] = molecular target: Cytochrome P450 3A4 (Homo sapiens) (UniProt P08684); assay: qHTS Assay for Activators of Cytochrome P450 3A4 (AID 885; active = well fitted curve in the direction sought with a large enough effect; an effect the other way counts as inactive or inconclusive; note: nearly all actives have a fitted effect of over 65% in size)
Summary of the method: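 Human CYP3A4 (20 nM) with Luciferin-PPXE at 25 uM (its KM) in 200 mM KPO4; 10 min compound preincubation, then NADPH regeneration and 60 min reaction at RT. Luciferin read by luminescence; normalized to 57 uM ketoconazole full inhibition.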

| Compound | activity change, negative = inhibition [1] | Potency [2] | activity change, negative = inhibition [3] | activity, negative = inhibition [4] | Potency [5] [µM] | Potency [6] [µM] | Potency [7] | Potency [8] | outcome [9] | Potency [10] | Potency [11] | outcome [12] | outcome [13] | outcome [14] | Potency [15] | Potency [16] | Potency [17] | Potency [18] | outcome [19] | Potency [20] |
| --- | --- | --- | --- | --- | --- | --- | --- | --- | --- | --- | --- | --- | --- | --- | --- | --- | --- | --- | --- | --- |
| N[C@H](CCC(=O)NCS(=O)(=O)O)C(=O)O | 3.52% [at 38 µM] | inactive | 4.56% [at 38 µM] | -7.51% [at 38 µM] | > 46 | > 46 | inactive | inactive | inactive | inactive | inactive | inactive | inactive | inactive | inactive |  |  |  |  |  |
| CCN1/C(=C\C(C)=O)Sc2ccc(OC)cc21 | -18.4% [at 38 µM] | 0.631 µM (active) | 10.3% [at 38 µM] | 2.84% [at 38 µM] | > 46 | > 46 | inactive | inactive |  |  |  |  |  |  |  | inactive | inactive | inactive |  |  |
| C[C@@H](Cc1ccccc1)Nc1ncnc2c1ncn2[C@@H]1O[C@@H](CO)[C@H](O)[C@@H]1O | -12.1% [at 38 µM] | inactive | -0.283% [at 38 µM] | -0.703% [at 38 µM] | > 46 | > 46 | inactive |  | inactive |  | inactive | inactive | inactive | inactive | inactive |  |  |  | inactive |  |
| C[C@](O)(c1ccccc1)c1nccc2ccccc12 | -0.483% | inactive | 3.41% | -8.29% | > 46 | > 9.22 | inactive | inactive |  |  |  |  |  |  |  |  |  |  |  |  |
| O=c1cnc2cnc(Oc3ccccc3)nc2n1Cc1ccc(F)cc1 | -8.79% | 15.8 µM (active) | -4.49% | 18.8% | > 9.22 | > 46 | inactive | inactive |  |  |  |  |  |  |  |  |  | 2.51 µM (active) |  | inactive |
| Nc1ncnc2c1ncn2[C@@H]1CCCO1 | 2.44% [at 38 µM] | inactive | -4.45% [at 38 µM] | -7.91% [at 38 µM] | > 46 | > 46 | inactive | inactive | inactive |  | inactive | inactive | inactive | inactive | inactive | inactive |  |  |  |  |
